Laboratory results from PubChem BioAssay.
Calls of active or inactive are those of the source.

Key:
[1] = target: Albumin (Bos taurus) (UniProt P02769); assay: compounds binding labelled BSA control protein – biochemical, small-molecule microarray, Alexa647 label, 635/667 nm fluorescence, artefact control for SMM control protein annotation, profiling panel (AID 1118); conditions: BSA-A647 binding, fluorescence 635 nm, higher = more signal;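 note: score merges 667 nm emission intensity and signal-to-noise per printed compound spot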
[2] = probe aXIP binding to arrayed compounds – biochemical, NeuroSMM set, 635/667 nm fluorescence, primary screen (AID 1119); conditions: small-molecule microarray, higher = more signal, called active from +8 up or from −8 down;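 note: probe is the protein aXip251-270 applied at 1 µg/mL to compound-printed slides; binding of probe to printed compounds measured as 667 nm fluorescence plus signal to noise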
[3] = probe aNOTCH3 binding on compound microarray – biochemical, small-molecule microarray, 635/667 nm fluorescence, primary screen (AID 1120); conditions: higher = more signal;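 note: probe is a biotin-tagged antibody raised against NOTCH3 rather than NOTCH3 protein; score merges spot fluorescence near 667 nm with spot signal to noise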
[4] = probe aNOTCH2 binding on compound microarray – biochemical, small-molecule microarray, 635/667 nm fluorescence, primary screen (AID 1121); conditions: higher = more signal;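 note: score merges feature fluorescence read at 667 nm with its signal to noise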
[5] = target: Carbonic anhydrase 2 (Homo sapiens) (UniProt P00918); assay: compounds binding carbonic anhydrase 2 – biochemical, small-molecule microarray, Alexa647-labelled CAII, profiling panel (AID 1122); conditions: CAII-A647 binding fluorescence, higher = more signal
[6] = COS7 lysate on small-molecule microarray, probe aHis, 635 nm (AID 1123); conditions: COS7 cell lysate, fluorescence, higher = more signal;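 note: z-score combines 667nm fluorescence intensity with signal-to-noise per printed compound spot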
[7] = probe aLAP1 signal on lysate-treated microarray – cell lysate, small-molecule microarray, COS7 lysate, primary screen (AID 1124); conditions: probe aLAP1, fluorescence, higher = more signal;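 note: lysate comes from COS7 cells expressing LAP1 and is applied at 0.3 µg/mL; score merges spot fluorescence near 667 nm with signal-to-noise over triplicate slides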
[8] = test system: Sam68 (KHDRBS1); assay: compounds binding KHDRBS1 protein – biochemical, small-molecule microarray, 635 nm fluorescence, primary screen (AID 1125); conditions: higher = more signal;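 note: score merges 667 nm channel intensity with signal to noise over triplicate slides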
[9] = test system: Chordin-like protein 2 (CHRDL2); assay: compounds binding chordin-like 2 – biochemical, small-molecule microarray, 635 nm fluorescence, primary screen (AID 1126); conditions: fluorescence 635 nm, higher = more signal;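 note: printed compound slides probed with Chrdl2 protein at 4 µg/mL for 1 h at 4 C; score merges 667 nm emission intensity with signal to noise over three replicate slides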
[10] = target: Concanavalin-A (Canavalia ensiformis) (UniProt P02866); assay: compounds binding concanavalin A lectin – biochemical, small-molecule microarray, Alexa647 label, 635 nm, artefact control for SMM control protein annotation, primary screen (AID 1127); conditions: ConA-A647 binding fluorescence, higher = more signal;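 note: z combines 667 nm emission intensity with signal-to-noise across three replicate slides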
[11] = compounds binding Alexa647 anti-His antibody – biochemical, small-molecule microarray, 635 nm fluorescence, artefact control for SMM control protein annotation, primary screen (AID 1128); conditions: higher = more signal;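 note: score merges feature fluorescence with signal-to-noise for each printed compound spot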
[12] = test system: Human papillomavirus type 1a E7 protein (residues 1-88); assay: HPV1a E7 small-molecule binders, primary screen, biochemical, small-molecule microarray, residues 1-88, 635 nm (AID 1129); conditions: small-molecule microarray binding, fluorescence 635 nm; higher = more signal
[13] = target: Focal adhesion kinase 1 (Homo sapiens) (UniProt Q05397); assay: PTK2 protein binding on printed compound slides – biochemical, small-molecule microarray, 635/667 nm fluorescence, BSA, DTT, primary screen (AID 1130); conditions: 635 nm fluorescence, higher = more signal;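 note: composite of spot emission at 667 nm and signal to noise over triplicate slides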
[14] = test system: Fibrinogen (Alexa647-labelled); assay: Alexa647-fibrinogen binding to printed small molecules – biochemical, small-molecule microarray, 635/667 nm fluorescence, artefact control for SMM control-protein annotation, profiling panel (AID 1131); conditions: fibrinogen-A647 binding fluorescence, higher = more signal;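 note: z-score merges 667 nm fluorescence with per-spot signal-to-noise over triplicate slides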
[15] = target: Follistatin (Homo sapiens) (UniProt P19883); assay: FST protein binding to printed compounds – biochemical, small-molecule microarray, 635/667 nm fluorescence, primary screen (AID 1132); conditions: 635 nm fluorescence, higher = more signal
[16] = target: Fibroblast growth factor 2 (Homo sapiens) (UniProt P09038); assay: basic fibroblast growth factor binding to printed compounds – biochemical, small-molecule microarray, 635/667 nm fluorescence, primary screen (AID 1133); conditions: FGF2, fluorescence 635/667, higher = more signal
[17] = JC-1 mitochondrial potential readout, lung cancer cells – cell-based, A549, JC-1 fluorescence, basal, 24 h, 100 nL, profiling panel (AID 1138); conditions: higher = more signal;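 note: A549 lung adenocarcinoma cells under basal conditions with no added stimulus; test concentration not given here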
[18] = test system: Lefty1; assay: Lefty1 protein binding to printed compounds – biochemical, small-molecule microarray, 635/667 nm fluorescence, primary screen (AID 1139); conditions: fluorescence 635/667, higher = more signal
[19] = test system: wheat germ agglutinin (Triticum aestivum), Alexa647-labelled; assay: Alexa647-WGA lectin binding to printed small molecules – biochemical, small-molecule microarray, 635/667 nm fluorescence, artefact control for SMM control-protein annotation, profiling panel (AID 1140); conditions: WGA-A647 binding, 635 nm fluorescence, higher = more signal;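 note: score merges 667 nm feature emission with signal to noise over triplicate slides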
[20] = target: Luciferin 4-monooxygenase (Photinus pyralis) (UniProt P08659); assay: inhibition of purified Photinus pyralis luciferase – biochemical, luminescence, purified enzyme, 2006 set, primary screen (AID 1141); conditions: purified firefly luciferase, SteadyGlo luminescence, 30 min; higher = more signal, called active from +8 up or from −8 down;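 note: cell-free assay with purified firefly luciferase at 100 ng per well in PBS; test concentration not given here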
Luciferin 4-monooxygenase (Photinus pyralis), sequence (P08659 whole entry, looked up): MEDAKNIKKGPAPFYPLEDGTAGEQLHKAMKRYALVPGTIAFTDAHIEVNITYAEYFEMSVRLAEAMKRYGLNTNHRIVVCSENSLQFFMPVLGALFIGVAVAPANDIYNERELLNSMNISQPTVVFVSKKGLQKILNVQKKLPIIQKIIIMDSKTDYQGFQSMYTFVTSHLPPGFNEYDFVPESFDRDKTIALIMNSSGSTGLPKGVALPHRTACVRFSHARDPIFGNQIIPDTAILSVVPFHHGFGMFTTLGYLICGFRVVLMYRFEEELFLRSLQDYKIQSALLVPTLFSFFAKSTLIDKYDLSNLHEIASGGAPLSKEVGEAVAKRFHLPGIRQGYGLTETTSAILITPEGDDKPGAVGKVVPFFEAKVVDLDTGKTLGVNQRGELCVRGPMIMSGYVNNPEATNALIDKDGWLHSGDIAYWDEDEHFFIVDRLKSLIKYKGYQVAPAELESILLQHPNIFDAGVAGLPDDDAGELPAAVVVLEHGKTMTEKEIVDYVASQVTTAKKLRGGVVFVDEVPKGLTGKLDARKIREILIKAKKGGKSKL

Albumin (Bos taurus), sequence (P02769 whole entry, looked up): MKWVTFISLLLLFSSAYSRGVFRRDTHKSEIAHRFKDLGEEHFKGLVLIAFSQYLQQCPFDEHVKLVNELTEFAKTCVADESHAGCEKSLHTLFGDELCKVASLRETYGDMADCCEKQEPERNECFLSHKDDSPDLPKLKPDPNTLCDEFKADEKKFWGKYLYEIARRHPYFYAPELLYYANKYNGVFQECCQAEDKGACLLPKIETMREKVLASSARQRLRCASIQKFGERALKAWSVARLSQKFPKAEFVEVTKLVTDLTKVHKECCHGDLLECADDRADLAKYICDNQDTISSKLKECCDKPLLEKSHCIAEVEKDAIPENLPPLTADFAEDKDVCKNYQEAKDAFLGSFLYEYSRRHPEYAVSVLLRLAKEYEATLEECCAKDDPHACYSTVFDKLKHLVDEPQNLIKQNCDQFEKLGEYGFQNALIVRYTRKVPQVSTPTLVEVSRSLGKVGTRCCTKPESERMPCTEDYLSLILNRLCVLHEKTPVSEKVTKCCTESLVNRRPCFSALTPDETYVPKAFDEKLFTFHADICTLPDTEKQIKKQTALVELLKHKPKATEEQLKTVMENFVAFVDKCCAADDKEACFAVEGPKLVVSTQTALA
Focal adhesion kinase 1 (Homo sapiens), sequence (Q05397 whole entry, looked up): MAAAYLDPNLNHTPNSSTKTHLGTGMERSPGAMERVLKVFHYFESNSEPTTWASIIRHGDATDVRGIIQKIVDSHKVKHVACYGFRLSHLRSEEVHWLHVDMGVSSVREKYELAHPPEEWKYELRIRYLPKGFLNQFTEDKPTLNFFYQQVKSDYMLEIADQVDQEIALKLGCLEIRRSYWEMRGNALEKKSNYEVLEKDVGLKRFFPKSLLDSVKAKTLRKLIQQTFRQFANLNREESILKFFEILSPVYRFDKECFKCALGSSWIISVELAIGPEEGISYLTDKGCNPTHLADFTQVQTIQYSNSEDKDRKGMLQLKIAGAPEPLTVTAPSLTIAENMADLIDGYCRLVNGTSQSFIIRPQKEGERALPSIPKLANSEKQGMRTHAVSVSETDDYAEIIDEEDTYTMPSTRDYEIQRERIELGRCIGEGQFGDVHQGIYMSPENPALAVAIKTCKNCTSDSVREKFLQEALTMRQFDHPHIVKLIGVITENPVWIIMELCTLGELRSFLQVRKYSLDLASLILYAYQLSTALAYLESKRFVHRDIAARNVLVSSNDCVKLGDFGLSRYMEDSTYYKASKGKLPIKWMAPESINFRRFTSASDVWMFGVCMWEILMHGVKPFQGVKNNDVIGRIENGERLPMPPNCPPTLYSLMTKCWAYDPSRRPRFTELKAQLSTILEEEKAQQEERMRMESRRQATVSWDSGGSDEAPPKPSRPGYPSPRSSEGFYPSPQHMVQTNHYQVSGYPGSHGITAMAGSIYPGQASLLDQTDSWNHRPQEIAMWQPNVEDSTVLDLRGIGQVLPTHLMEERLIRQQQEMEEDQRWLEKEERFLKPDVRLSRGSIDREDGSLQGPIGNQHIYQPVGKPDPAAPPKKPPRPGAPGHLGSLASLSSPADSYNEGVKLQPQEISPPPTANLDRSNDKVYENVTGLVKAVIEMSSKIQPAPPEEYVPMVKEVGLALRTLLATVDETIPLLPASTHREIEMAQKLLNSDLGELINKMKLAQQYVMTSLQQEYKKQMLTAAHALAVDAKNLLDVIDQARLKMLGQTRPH
Fibroblast growth factor 2 (Homo sapiens), sequence (P09038 whole entry, looked up): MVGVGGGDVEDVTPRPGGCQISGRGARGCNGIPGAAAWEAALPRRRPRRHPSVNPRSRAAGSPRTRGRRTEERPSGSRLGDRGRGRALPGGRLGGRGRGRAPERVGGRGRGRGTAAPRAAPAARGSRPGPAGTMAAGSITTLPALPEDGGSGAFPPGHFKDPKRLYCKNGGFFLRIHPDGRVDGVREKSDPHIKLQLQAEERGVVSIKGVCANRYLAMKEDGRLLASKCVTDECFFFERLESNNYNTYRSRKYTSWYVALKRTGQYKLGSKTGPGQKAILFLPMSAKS
Concanavalin-A (Canavalia ensiformis), sequence (P02866 whole entry, looked up): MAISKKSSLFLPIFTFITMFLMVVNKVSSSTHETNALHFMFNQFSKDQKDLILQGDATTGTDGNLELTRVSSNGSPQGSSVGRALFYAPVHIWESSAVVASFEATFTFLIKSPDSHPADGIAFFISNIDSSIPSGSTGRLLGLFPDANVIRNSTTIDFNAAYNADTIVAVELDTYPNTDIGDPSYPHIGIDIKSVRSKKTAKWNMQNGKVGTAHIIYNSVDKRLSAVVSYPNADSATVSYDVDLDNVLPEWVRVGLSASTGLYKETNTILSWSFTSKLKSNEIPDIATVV
Follistatin (Homo sapiens), sequence (P19883 whole entry, looked up): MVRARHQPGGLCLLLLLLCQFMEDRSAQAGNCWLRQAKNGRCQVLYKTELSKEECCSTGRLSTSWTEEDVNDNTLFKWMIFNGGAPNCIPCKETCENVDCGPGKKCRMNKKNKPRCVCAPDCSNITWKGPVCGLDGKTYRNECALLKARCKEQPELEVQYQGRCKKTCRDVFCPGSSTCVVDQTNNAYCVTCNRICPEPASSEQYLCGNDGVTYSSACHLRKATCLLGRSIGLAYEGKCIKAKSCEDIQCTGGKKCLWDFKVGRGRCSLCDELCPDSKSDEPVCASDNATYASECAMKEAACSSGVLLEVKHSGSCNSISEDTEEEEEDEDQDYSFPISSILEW

COCCOC(=O)N1C(=O)[C@@]2(c3cc(C#CC4=CCCCC4)ccc31)[C@H](c1ccccc1OCCO)N1[C@H](c3ccccc3)[C@H](c3ccccc3)OC(=O)[C@H]1[C@@H]2C(=O)NC[C@H](O)c1ccccc1
composite z-score [1]: -0.185 | composite Z-score [2]: 0.511 (inactive) | composite z-score [3]: 0.463 | composite z-score [4]: -0.118 | composite z-score [5]: 0.409 | composite z-score [6]: 1.53 | composite z-score [7]: 0.661 | composite z-score [8]: 1.3 | composite z-score [9]: 0.715 | composite z-score [10]: 1.14 | composite z-score [11]: 0.705 | composite z-score [12]: 1.14 | composite z-score [13]: 0.303 | composite z-score [14]: 0.882 | composite z-score [15]: 1.36 | composite z-score [16]: 1.52 | z-score [17]: -0.701 | composite z-score [18]: 1.46 | composite z-score [19]: 0.658 | z-score [20]: -1.04 (inactive)

CCC#CCN(Cc1ccccc1Br)[C@H](/C=C/C1CC1)[C@@H](O)Cc1ccccc1
composite z-score [1]: 0.0902 | composite Z-score [2]: -0.457 (inactive) | composite z-score [3]: -0.262 | composite z-score [4]: -0.176 | composite z-score [5]: -0.458 | composite z-score [6]: -0.408 | composite z-score [7]: -0.477 | composite z-score [8]: -0.549 | composite z-score [9]: -0.784 | composite z-score [10]: -0.138 | composite z-score [11]: 0.251 | composite z-score [12]: -0.499 | composite z-score [13]: -0.579 | composite z-score [14]: -0.805 | composite z-score [15]: -0.837 | composite z-score [16]: -0.984 | z-score [17]: -0.368 | composite z-score [18]: -0.355 | composite z-score [19]: -0.366 | z-score [20]: 0.619 (inactive)

CC(c1ccccc1)C(O)C1C=CC2C(=O)N(C)C(=O)C2N1Nc1ccccc1 (stereo not given)
composite z-score [1]: 0.921 | composite Z-score [2]: 0.318 (inactive) | composite z-score [3]: 0.5 | composite z-score [4]: -0.0067 | composite z-score [5]: 0.601 | composite z-score [6]: 2.5 | composite z-score [7]: 0.406 | composite z-score [8]: 1.31 | composite z-score [9]: -0.826 | composite z-score [10]: 1.21 | composite z-score [11]: 1.79 | composite z-score [12]: 1.24 | composite z-score [13]: 0.322 | composite z-score [14]: 1.02 | composite z-score [15]: 0.777 | composite z-score [16]: -0.579 | z-score [17]: -0.0184 | composite z-score [18]: -0.17 | composite z-score [19]: 1.21 | z-score [20]: 0.206 (inactive)

CCCNC(=O)[C@@]1(Sc2ccc(C)cc2)CC(=O)N(C2Cc3ccccc3C2)[C@@H]1c1ccc(CO)cc1I
composite z-score [1]: -0.533 | composite Z-score [2]: -0.0764 (inactive) | composite z-score [3]: 0.606 | composite z-score [4]: -0.0186 | composite z-score [5]: 0.427 | composite z-score [6]: 0.807 | composite z-score [7]: 0.702 | composite z-score [8]: 0.95 | composite z-score [9]: 0.378 | composite z-score [10]: -0.162 | composite z-score [11]: 1.59 | composite z-score [12]: 0.255 | composite z-score [13]: 0.371 | composite z-score [14]: 0.34 | composite z-score [15]: 1.01 | composite z-score [16]: -0.209 | z-score [17]: 1.87 | composite z-score [18]: 0.489 | composite z-score [19]: 0.157 | z-score [20]: -0.767 (inactive)

COCCOC(=O)N1C(=O)[C@@]2(c3cc(C#CC4(O)CCCCCC4)ccc31)[C@H](C(=O)Nc1nc3ccccc3s1)[C@H]1C(=O)O[C@H](c3ccccc3)[C@H](c3ccccc3)N1[C@@H]2c1ccc(O)cc1
composite z-score [1]: 0.25 | composite Z-score [2]: 0.56 (inactive) | composite z-score [3]: 0.188 | composite z-score [4]: -0.088 | composite z-score [5]: 0.303 | composite z-score [6]: 1.59 | composite z-score [7]: 0.713 | composite z-score [8]: 1.3 | composite z-score [9]: 0.626 | composite z-score [10]: 1.18 | composite z-score [11]: 1.89 | composite z-score [12]: 1.24 | composite z-score [13]: 0.783 | composite z-score [14]: 0.942 | composite z-score [15]: 1.28 | composite z-score [16]: 1.06 | z-score [17]: -1.14 | composite z-score [18]: 1.15 | composite z-score [19]: 0.275 | z-score [20]: -0.557 (inactive)
